Screens deposited in PubChem by several laboratories.
An excerpt weighted towards active compounds, which were near 1.7% of everything screened.
BH1578 lux ind: induces V. cholerae light production without autoinducers; V. cholerae BH1578 lux reporter, luminescence, 6 h; activation, % at 18.7 µM; hit rate 0.16% among 350,000; in the data active = activation mostly above about 9.7%, no sharp cut-off
BJeLR viability: kills HRASV12-expressing BJeLR cells. AID 1554. inhibition, % (concentration not given with the values). BJeLR (HRASV12) viability, CellTiter-Glo ATP luminescence, 48 h. hit rate 0.17% among 300,000; in the data active = inhibition above about 50%
MazF activator: activators of E. coli MazEF toxin-antitoxin RNase; P0AE70; FAM/BHQ RNA-DNA oligo cleavage fluorescence, 5 h; activation, % at 20 µM; hit rate 0.32% among 350,000; AID 504720; in the data active = activation above about 50%
Target sequence (P0AE70 whole entry, looked up): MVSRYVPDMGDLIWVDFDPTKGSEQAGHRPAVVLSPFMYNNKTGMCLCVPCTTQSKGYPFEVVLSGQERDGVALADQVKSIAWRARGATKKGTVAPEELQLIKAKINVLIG
PfHsp40 rescue: rescue of PfHsp40-mediated yeast toxicity. AID 504582. growth rescue, % at 12.5 µM. hit rate 0.68% among 340,000. S. cerevisiae expressing PfHsp40, growth rescue, ATP luminescence; in the data active = growth rescue above about 28%, passing the limit was not always enough;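 note: yeast W303a lacking pdr1 and pdr3 grown in galactose medium; growth measured after three days at 30 °C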
DUSP3 inh: DUSP3 (human) phosphatase inhibition | P51452 | recombinant VHR phosphatase, pNPP absorbance | inhibition, % at 13.3 µM | hit rate 0.52% among 290,000; in the data active = inhibition above about 50%
Target sequence (P51452 whole entry, looked up): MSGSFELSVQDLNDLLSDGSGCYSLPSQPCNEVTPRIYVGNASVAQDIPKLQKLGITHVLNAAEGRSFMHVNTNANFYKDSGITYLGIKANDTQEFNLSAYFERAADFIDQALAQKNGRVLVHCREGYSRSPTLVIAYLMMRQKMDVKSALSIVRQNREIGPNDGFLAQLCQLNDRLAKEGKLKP
3CLpro inhibitor: SARS-CoV 3CLpro protease inhibition; inhibition, % at 6 µM; AID 1706; recombinant SARS-CoV 3CLpro, quenched FRET peptide cleavage; P0C6X7; hit rate 0.14% among 290,000; in the data active = inhibition above about 12%
An asterisk follows results filed as active.

Screening CSc1cccc(NC(=O)CN(C)S(=O)(=O)c2cnc[nH]2)c1 returned BH1578 lux ind 0, BJeLR viability -4, MazF activator 2, PfHsp40 rescue 0, DUSP3 inh -23 and 3CLpro inhibitor 0.
`CC(=O)Nc1ccc(OCC(O)Cn2nc(C)c(C)c2C)cc1` (configuration not stated) gave BH1578 lux ind -1, BJeLR viability 5, MazF activator 0, PfHsp40 rescue -1 and 3CLpro inhibitor -4.
`CC(C)[C@H](NC(=O)Cc1ccccc1)C(=O)OCc1cc(=O)n2c(n1)sc1ccccc12` gave BH1578 lux ind 0, BJeLR viability -12, MazF activator -1, PfHsp40 rescue -1, DUSP3 inh 54* and 3CLpro inhibitor 2.
For CC(C)(C)c1ccc(C(=O)CSc2nc3ccccc3c(=O)[nH]2)cc1 the results were BH1578 lux ind 0, BJeLR viability -4, MazF activator 51*, PfHsp40 rescue 0, DUSP3 inh 31 and 3CLpro inhibitor -2.
Cc1cccc(/C=N/NC(=O)c2ccccc2OCc2cccc(Br)c2)n1 was read as BH1578 lux ind 0, BJeLR viability 4, MazF activator -1, PfHsp40 rescue 6, DUSP3 inh 12 and 3CLpro inhibitor -4.
`Cc1cc2ncn(CCC(=O)NC(C)(C)C)c2cc1C` gave BH1578 lux ind -1, BJeLR viability 0, MazF activator 4, PfHsp40 rescue -2, DUSP3 inh -14 and 3CLpro inhibitor -4.
`CCN1C(=O)[C@H]2[C@@H](c3ccc(-c4ccc(OC)cc4)cc3)N[C@@](C)(C(=O)OC)[C@H]2C1=O` gave BH1578 lux ind inactive, BJeLR viability 5, MazF activator 4 and PfHsp40 rescue -1.
Cc1ccc2c(c1C)-c1c(ccc(C)c1C)C(=O)C2=O was read as BH1578 lux ind -6, MazF activator 12 and PfHsp40 rescue 171*.
Cc1cc(C)c(NC(=O)Cn2ncc3ccccc32)c(C)c1 was read as BH1578 lux ind inactive, BJeLR viability 0, MazF activator 2, PfHsp40 rescue -1, DUSP3 inh 57* and 3CLpro inhibitor 1.
COc1ccc(S(=O)(=O)N2CCCOC2CNC(=O)C(=O)NCCO)cc1 (configuration not stated) was read as BH1578 lux ind 0 and MazF activator 11.
For O=C(NC(=S)NC1CCCCCC1)c1cncc(Br)c1 the results were BH1578 lux ind 0, BJeLR viability 0, MazF activator 0, PfHsp40 rescue 33*, DUSP3 inh -11 and 3CLpro inhibitor -1.
Screening CCCN(CCC)CCCNC(=O)c1ccc(CS(=O)(=O)c2c(Cl)cccc2Cl)o1 returned BH1578 lux ind 0, BJeLR viability 0, MazF activator -7, PfHsp40 rescue 0, DUSP3 inh 55* and 3CLpro inhibitor -3.
C#Cc1ccc(CN2CCCC(C(=O)Nc3ccccc3Oc3cccnc3)C2)cc1 (configuration not stated) was read as BH1578 lux ind 0, BJeLR viability 7, MazF activator 5, PfHsp40 rescue -1, DUSP3 inh 56* and 3CLpro inhibitor 2.
CN(C)S(=O)(=O)c1ccc(N2CCCC2)c(C(=O)N2CCN(S(=O)(=O)c3ccccc3F)CC2)c1 was read as BH1578 lux ind inactive, BJeLR viability -3, MazF activator 10 and PfHsp40 rescue 1.
For COc1ccc(CNC(=O)CNC(=O)N2CC(=O)Nc3ccccc32)cc1 the results were BH1578 lux ind inactive, BJeLR viability -10, MazF activator 1, PfHsp40 rescue 1, DUSP3 inh 6 and 3CLpro inhibitor 4.
`Oc1ccc(-c2csc(Nc3ncccn3)n2)c(O)c1` gave BH1578 lux ind 0, BJeLR viability -1, MazF activator 2, PfHsp40 rescue 1, DUSP3 inh 15 and 3CLpro inhibitor 2.
For COc1cc(/C=C2\C(=O)ON=C2c2ccccc2)cc(OC)c1OC the results were BH1578 lux ind active, BJeLR viability -1, MazF activator 1, PfHsp40 rescue 0, DUSP3 inh 5 and 3CLpro inhibitor -2.
`CCOc1ccc(/C=C2/C(=N)N3OC(C)=CC3=NC2=O)cc1OC` gave BH1578 lux ind 0, BJeLR viability 4, MazF activator -2, PfHsp40 rescue 4, DUSP3 inh 8 and 3CLpro inhibitor 1.
CSc1nc(Cc2ccccc2)nc2ccccc12 was read as BH1578 lux ind 0, BJeLR viability -2, MazF activator -7, PfHsp40 rescue -1, DUSP3 inh 53* and 3CLpro inhibitor -6.
Screening N#CC1=C(N)Oc2c(ccc3ccccc23)C1c1cccs1 (configuration not stated) returned BJeLR viability 35, MazF activator 59*, DUSP3 inh 23 and 3CLpro inhibitor 0.
Screening COc1ccc(NC(=O)CSc2nnc(-c3cccnc3)o2)c(OC)c1 returned BH1578 lux ind inactive, BJeLR viability -2, MazF activator -2 and PfHsp40 rescue 0.
For COC(=O)c1cc(CNC(=O)Cc2ccsc2)ccc1OC the results were BH1578 lux ind 0, BJeLR viability -1, MazF activator 2, PfHsp40 rescue -1, DUSP3 inh 7 and 3CLpro inhibitor -2.
For COc1ccc2c(c1)CCC1(C)CC(=O)C(Br)=C21 (configuration not stated) the results were BH1578 lux ind inactive and MazF activator 6.
COc1cc2c(cc1OC)C(c1ccc(O)cc1)NCC2 (configuration not stated) was read as BH1578 lux ind inactive, BJeLR viability -23, MazF activator -23, PfHsp40 rescue 74*, DUSP3 inh -8 and 3CLpro inhibitor 2.
For Cc1ccccc1NC(=O)C(C)SCc1ccccc1 (configuration not stated) the results were BH1578 lux ind 0, BJeLR viability -3, MazF activator 1, PfHsp40 rescue 0, DUSP3 inh 52* and 3CLpro inhibitor -1.
For O=[N+]([O-])c1cccc(-c2cc(-c3cc(Br)ccc3O)[nH]n2)c1 the results were BH1578 lux ind 0, BJeLR viability 0, MazF activator 14, PfHsp40 rescue 285*, DUSP3 inh 2 and 3CLpro inhibitor 2.
For CCOc1ccc(NC(=O)CC(Cc2cc(C)cc(C)c2)C(=O)O)cc1 (configuration not stated) the results were BH1578 lux ind 1, BJeLR viability 2, MazF activator 7, PfHsp40 rescue 1, DUSP3 inh 53* and 3CLpro inhibitor 3.
For Oc1ccccc1-c1nc(NCc2ccco2)c2ccccc2n1 the results were BJeLR viability 1, MazF activator 120*, PfHsp40 rescue 0, DUSP3 inh 10 and 3CLpro inhibitor -3.
`O=C(COc1ccccc1)Nc1nccs1` gave BH1578 lux ind inactive, BJeLR viability 1, MazF activator 2, PfHsp40 rescue 57*, DUSP3 inh 13 and 3CLpro inhibitor 4.
